Results from ChEMBL document CHEMBL4888484, “Replenishing the malaria drug discovery pipeline: Screening and hit evaluation of the MMV Hit Generation Library 1 (HGL1) against asexual blood stage Plasmodium falciparum ,using a nano luciferase reporter read-out” (2022).
In all, about 4,800 compounds went through this assay and about 420 (8.8%) showed an effect of 50% or more. Shown is part of a subset that was picked to be rich in strong results.

Test system: Plasmodium falciparum
Test: Confirmatory screen in NF54 nanoGlo assay, in single point, at 2uM, 72h
Assay type: functional, Erythrocyte
Conditions: timepoint 72 hour

Compound | % Inhibition [%]
O=C(NCc1cccnc1)c1cnn2c3c(cnc12)CCCC3 | -4
COc1ccc([C@@H]2c3[nH]c4ccc(OC)cc4c3CCN2C(=O)NCc2ccc(F)cc2)cc1 | 14
COc1cc(NC(=O)CN2C(=O)N[C@](C)(c3ccc4c(c3)OCCO4)C2=O)c(OC)cc1Cl | 2
COc1ccc(NC(=O)c2cc(C3CC3)nc3onc(C4CC4)c23)cc1Cl | -3
Cc1noc(C)c1CN1CCNC(=O)CC1 | -11
Cc1ccc2nc(-c3cccc(NC(=O)c4ccc5c(c4)OCO5)c3)oc2c1 | -12
O=C(CCc1ccc(Cl)c(C(F)(F)F)c1)N1CC[C@H](N2CCc3ccccc3C2)C1 | 52
Cc1cccc(OCc2nn3c([C@H]4CCCN(S(C)(=O)=O)C4)nnc3s2)c1 | -6
Cc1ccc(S(=O)(=O)Nc2ccccc2-c2nnc(-c3c(NS(=O)(=O)c4ccc(C)cc4)ccc4ccccc34)o2)cc1 | -14
COc1ccc(C2=Nc3ccc(S(=O)(=O)N4CCOCC4)cc3S(=O)(=O)N2)cc1 | -10
CC(C)C(=O)NCC(=O)Nc1ccc(C(F)(F)F)cc1 | -15
CC(C)c1cnc(NCCCC[C@H]2CCCO2)nc1 | -2
C[n+]1ccc(-c2ncc(-c3ccccc3)o2)c2ccccc21 | 75
Cc1cccc(C(=O)N[C@H]2CCN(c3ccccc3)C2=O)c1 | 13
O=C(N[C@@H](N1CCCCC1)C(Cl)(Cl)Cl)c1cccnc1 | 2
COc1ccc(NC(=O)Cc2c(C)nn(-c3nc(C)cs3)c2O)c(OC)c1 | -7
Cc1c(Cl)c(C(F)(F)F)nn1[C@@H](C)C(=O)NC1CCN(C(C)C)CC1 | -4
Cn1n[n+](CC(=O)Nc2ccccc2Cl)c2ccccc21 | -5
C[C@H](NC(=O)c1cc(C2CC2)[nH]n1)c1nccs1 | -11
C[C@H]1CCCN(c2nc(-c3ccccn3)nc3ccccc23)C1 | 97
COC(=O)Nc1nc(-c2ccccc2)c(-c2nc3ccccc3c(=O)n2-c2ccc(OC)cc2)s1 | 5
CCN1CCN(c2cccc(NC(=O)c3ccc4[nH]c5ccccc5c(=O)c4c3)c2)CC1 | 93
Cc1cc2c(OC[C@@H](O)CN3CCOCC3)cccc2[nH]1 | -13
COCc1cc(C(=O)N[C@H](c2ccccc2)C2CCOCC2)no1 | 0
CC[C@H](C)N1CCN(Cc2cccc(Oc3ccccc3)c2)CC1 | -6
Oc1cc(CC[C@H]2CCCCN2)cc(-c2cnc3ccccc3n2)c1 | 73

Compound | % Inhibition [%]
Cc1ccc([C@@H]2CC(=O)Nc3nc(N4CCN(CCO)CC4)nc(O)c32)cc1 | 2
COc1ccc(CN2CC[C@@H]3C(=O)NCCCCCCN(Cc4ccncc4)[C@@H]3C2)cc1Cn1ccnc1 | 47
COc1cccc2nc(C[C@H]3CN(CC(C)C)CC[C@H]3CC(=O)O)[nH]c12 | -9
Cn1ncc2c(NCCO)nc(N3CCCCCC3)nc21 | 5
COc1ccc(N(C(=O)c2ccccc2)C2CC(C)N(C(=O)c3ccccc3)c3cc(OC)c(OC)cc32)cc1OC (stereo unspecified) | -1
NC(=O)C(=O)Nc1ccccc1C(F)(F)F | -8
CCc1ccc(C2=C[C@@H](c3cccc(OC)c3)n3ncc(C(=O)Nc4ccc(C)cc4)c3N2)cc1 | 70
CCn1ccnc1C(=O)Nc1ccc(OC)nc1 | -6
CN(C)Cc1cn(C[C@H]2C[C@@H](NC(=O)Nc3ccc4c(c3)OCCO4)[C@H](O)[C@@H]2O)nn1 | 0
CCC1CN2CCCC2CN1C(=O)Nc1nc2ccccc2s1 (stereo unspecified) | -1
COCCN1CC2(CCCC2)N(C(=O)COc2ccc(F)cc2)CC1=O | -7
COc1ccc(C(=O)Nc2ccc3c(c2)C(=O)Nc2cccnc2O3)cc1OC | 46
O=C(O)CC1(NC(=O)c2cc(Oc3ccccc3)ccn2)CCC1 | -7
Cc1ccc(NC(=O)Cn2c(=O)n(Cc3ccco3)c(=O)c3ccccc32)c(C)c1 | -12
O=C(Nc1onc2c1CCC2)c1ccc2ccccc2c1 | 45
CS(=O)(=O)N1C[C@@H]2CCCN2c2cc(C(F)(F)F)ccc21 | 4
Cc1nc2cc(F)ccc2cc1C(=O)N1CCN(S(=O)(=O)c2ccc(Br)cc2)CC1 | 0
O=C(O)Cc1sc(-c2ccc(Cl)cc2)nc1-c1ccc(Oc2ccccc2)cc1 | 0
CCCc1noc([C@H](C)OC(=O)c2cc[nH]n2)n1 | -7
CC(C)N1CCC2(CC1)N=C(c1ccc3c(c1)OCO3)C[C@@H](c1cc(Cl)ccc1O)N2 | 41
Cc1cc(-c2nnc3n2CC(C)(C)CC3)c(C)o1 | 2
COc1ccc(-n2ncc(Oc3cccc(C)c3)c(Nc3cccc(C(=O)NCc4ccc(F)cc4)c3)c2=O)cc1 | 50
Cc1cc(=O)[nH]c(-n2nc(C3CC3)cc2NC(=O)c2ccc(C(C)(C)C)cc2)n1 | 57
CCOC(=O)N1CCc2c(nc(-c3ccc(C)cc3)n(CC(=O)Nc3ccc(C(C)C)cc3)c2=O)C1 | -16
Clc1ccc(COc2ccc(CNC3CCCCC3)cc2Br)cc1 | -4
Cn1cc(-c2nn(S(=O)(=O)c3ccccc3)c(-c3cnn(C)c3)c2Cl)cn1 | 2

Compound | % Inhibition [%]
O=S(=O)(c1ccco1)N1CC[C@H](Oc2ccccc2)C1 | 2
CCCN1C(=O)c2ccccc2N2C(=O)CC[C@@]12C(=O)Nc1ccc(OC)cc1 | 92
Cn1c(=O)c2c(-c3ccc(Cl)cc3)n(-c3cccc4cccc(N)c34)cc2n(C)c1=O | 91
Oc1cccc(CN2CCC3(CC2)C[C@H](c2ccccc2)CN(C2CC2)C3)c1 | 31
O=c1c2ccccc2nnn1-c1ncc(C(F)(F)F)cc1Cl | -9
OCCNCc1ccc(Cl)cc1Cl | 0
O=C(Nc1cccc2cccnc12)c1cncc(Br)c1 | -12
Cc1ccc(S(=O)(=O)c2ccc3c(c2)Oc2ccccc2N3)cc1 | -10
COc1ccc(-n2ncc3c(NCCNC(=O)c4ccccc4Cl)nc(C)nc32)cc1 | -12
Cc1nn(C)c2c(N3CCOCC3)nc(C3CC3)nc12 | -8
Cn1ccc(CN2CCN(c3ccccc3)CC2)n1 | 1
CCO[C@@H](C)C(=O)Nc1n[nH]c(Cc2cccc(F)c2)n1 | -1
Cc1cc(C)cc(-c2cc3nc(C)cc(N4CCC(C(=O)NCc5cccc(F)c5)CC4)n3n2)c1 | 79
CN(C)C(=O)NCCc1ncc(C(F)(F)F)cc1Cl | -5
Cc1ccc(C(=O)Nc2ccc3c(c2)OC(C)(C)C(=O)N3)cc1 | -4
CCOc1ccc(NC(=O)c2cnc(N(Cc3ccccc3)C(C)C)nc2N)cc1 | -15
O=C(CN1CCCCCC1)Nc1ccc(OCc2ccccc2)cc1 | 0
Cc1nnc(O)c(CNC(=O)COC2CCCC(C)C2)c1C (stereo unspecified) | -7
O=S(=O)(Cc1cc(Cl)cc(Cl)c1)NCCCCn1ccnc1 | -6
COC(=O)c1ncn(CNC2(c3ccc(Cl)cc3)CCCC2)n1 | 6
COc1ccc(-c2cc3nc(C)cc(N4CCN(C/C=C/c5ccccc5)CC4)n3n2)cc1OC | 42
O=C(CC(O)c1cccc(F)c1)NCCC1CCCCO1 (stereo unspecified) | -1
Cc1noc(C)c1CN1CCCN(C(=O)c2n[nH]c3ccccc23)CC1 | 0
Cc1c(C)n(CC(O)CNC(C)c2ccccc2)c2c(Cl)cccc12 (stereo unspecified) | 64
Cn1c(N)c(S(=O)(=O)N2CCN(c3ccccc3Cl)CC2)c(=O)n(C)c1=O | 61
CNS(=O)(=O)CC(=O)Nc1cc(Br)c(F)cc1F | -12

Compound | % Inhibition [%]
NCc1ccc(O)c(Br)c1 | 2
CCn1cc(CN2C(=O)C3CCCCC3C2=O)c(C)n1 (stereo unspecified) | -3
COc1cccc(CNCCN2CCOCC2)c1OCc1ccc(Cl)cc1Cl | 7
Cc1ccc(-c2nc3ncccn3c2Nc2ccc3c(c2)OCCO3)o1 | -8
O=S(=O)(Cc1ccno1)NCCc1ccccc1OC(F)F | 2
CCO[C@H]1C[C@H](NC(=O)Nc2ccc(F)c(C3CC3)c2)C1 | 2
N#Cc1ccc(CNc2ccccc2OCC(F)F)o1 | -10
COc1cccc(Oc2nc(N3CCN(C)CC3)nc3c2CN(C(=O)Nc2ccccc2)CC3)c1 | 5
Oc1ccc(-c2ncc3n2CCCC3)cc1 | 4
O=C(c1ccccc1)n1c(=O)n(C(=O)c2ccccc2)c2ccccc21 | 6
Cc1ccc(C)n1-c1ccc(Cl)c(C(=O)NC[C@H]2COCCO2)c1 | -4
COc1ccc2c(c1)OC13CCN(C)CC1C2C(C(=O)c1ccccc1OC)C(=O)N3 (stereo unspecified) | 57
Clc1ccc(COc2ccc(Cl)cc2CNCCCn2ccnc2)c(Cl)c1 | 95
COC(=O)c1c(NC(=O)[C@H]2CCCN(S(=O)(=O)c3cnn(C)c3C)C2)cnn1C | 4
Cn1cccc1C(=O)N1CCCN(S(C)(=O)=O)[C@H]2CCC[C@H]2C(=O)NCC1 | 0
Cn1c(CCNC(=O)CCc2cccnc2)nc2cc(Cl)ccc21 | -3
CCN(CCO)S(=O)(=O)c1ccc2c(c1)CCO2 | -7
O=C1C[C@H](c2cccnc2)c2cnn(C3CCCC3)c2N1 | 6
CC(C)(C)c1ccc(-c2ccc(C(=O)NCC3(O)CCOCC3)o2)cc1 | 0
CCN1C(=O)C(=O)N(CN2CCc3ccccc3C2)C1=O | -4
O=C1NCCCOc2cccc(c2)[C@H]2c3ccc(cc3CCN2C(=O)CCN2CCOCC2)Oc2ccc(O)c1c2 | 59
Cc1cc(=O)n2ncc(C(=O)NCc3cc(F)cc(F)c3)c2[nH]1 | -13
COc1cccc(CCC(=O)N2CCN3CCC2C3)c1F (stereo unspecified) | -15
